Assay results: PubChem BioAssay (NCI)
Compounds without any hit were thinned out: in the full panel of roughly 79,000, 15% have a hit. A number with no mark means an inactive call. Activity calls are given as the source filed them. No stated cut-off is given here; in the data, active means growth inhibition above about 70%; inactive means the rest.

Test: NCI Yeast Anticancer Drug Screen. Data for the wt2 strain (AID 169);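 further: 0% = growth of vehicle-treated yeast cultures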
Details: S. cerevisiae wt2 strain growth inhibition, stronger effect = higher value
Experimental: Growth inhibition of yeast strains with defined genetic alterations is measured as a screen for potential anti-cancer activity. Selected strains with alterations in DNA damage repair or cell cycle control were exposed to compounds and growth inhibition was measured relative to vehicle treated controls. The strain used in this assay is wt2

| SMILES | growth inhibition (at 1.2 µM) | growth inhibition (at 3.7 µM) | growth inhibition (at 11.0 µM) | growth inhibition (at 33.0 µM) | growth inhibition (at 100.0 µM) |
| --- | --- | --- | --- | --- | --- |
| COc1cc(C(=O)C=O)cc(OC)c1OC | 2% | 1% | 0% | 0% | 88% (active) |
| COc1cc2c(cc1O)[C@H](C)C(c1ccccc1OC)O2 (stereo not given in full) | -26% | -32% | -26% | -4% | 96% (active) |
| O=C1c2ccccc2C(=O)c2c(O)c(NCCNCCO)cc(O)c21 | -16% | -4% | 73% (active) | 81% (active) | 93% (active) |
| Cc1cc(O)c(C(C)C)cc1SC#N | -11% | -24% | 52% | 36% | 98% (active) |
| O=[N+]([O-])c1cn[n+]([O-])c2ccccc12 | -18% | 5% | 75% (active) | 100% (active) | 99% (active) |
| S=C1C(=Nc2ccccc2)N(c2ccccc2)/C(=N\c2ccccn2)N1c1ccccc1 | -4% | -2% | 27% | 99% (active) | 95% (active) |
| CC(=O)O/N=C1C=C/C(=C(/C#N)c2ccccc2)C=C/1C | 2% | 7% | 65% | 99% (active) | 96% (active) |
| CCCCCCCCCCCCCCCCCCNc1nc(=O)n(C2CC(OP(=O)(O)OCC3OC(n4cc(F)c(=O)[nH]c4=O)CC3O)C(CO)O2)cc1F (stereo not given) | -38% | -34% | -68% | 15% | 79% (active) |
